Source: PubChem BioAssay (several laboratories)
Only some compounds are listed: those with a hit (about 4.7% of all), similar ones and a draw of the others.
ATG4B inh = ATG4B protease inhibitors, primary screen, biochemical, fluorescence, uHTS; ATG4B cleavage of LC3-PLA2, NBD-HPC fluorescence, 1 h; inhibition, % at 8.33 µM; 340,000 tested, 0.51% active; Cysteine protease ATG4B (Homo sapiens), Q9Y4P1; AID 504462, 2011; in the data active = inhibition above about 40%
Target sequence (Q9Y4P1 whole entry, looked up): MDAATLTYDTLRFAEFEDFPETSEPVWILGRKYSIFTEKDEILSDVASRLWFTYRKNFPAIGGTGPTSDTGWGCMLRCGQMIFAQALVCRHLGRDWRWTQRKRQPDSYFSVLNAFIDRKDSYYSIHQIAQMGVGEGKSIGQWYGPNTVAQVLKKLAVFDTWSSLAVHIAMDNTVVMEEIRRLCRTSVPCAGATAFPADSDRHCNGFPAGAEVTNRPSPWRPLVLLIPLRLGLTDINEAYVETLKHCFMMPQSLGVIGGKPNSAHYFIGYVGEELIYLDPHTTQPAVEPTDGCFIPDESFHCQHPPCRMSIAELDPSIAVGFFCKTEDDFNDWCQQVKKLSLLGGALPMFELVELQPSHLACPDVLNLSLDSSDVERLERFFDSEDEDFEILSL
SKKanGAS inh = S. pyogenes SKKanGAS growth inhibitors in kanamycin, primary screen, streptokinase expression inhibitor project, SKKanGAS strain, BacTiter-Glo luminescence; 6 h; inhibition, % at 7.5 µM; 300,000 tested, 1.3% active; AID 1662, 2009;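 active = mean replicate score, as percent of positive control median, at least 50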;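 note: strain carries kanamycin resistance gene driven by streptokinase promoter and grows in 40 µg/ml kanamycin; loss of luminescence reflects streptokinase promoter inhibition or plain growth inhibition; 0% = median of DMSO wells and 100% = positive control at its reference dose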
tim10-1 inh = growth inhibitors of tim10-1 mutant yeast, primary screen, luminescence, uHTS | 330,000 tested, 2.2% active | S. cerevisiae tim10-1 ts strain growth, BacTiter-Glo, 24 h | AID 463190, 2010 | inhibition, % at 20 µM;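 active = inhibition of at least 40%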;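 note: mutant grown at 25 °C; 0% = DMSO wells with yeast and 100% = wells holding no yeast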
PfHsp90 set2 = growth inhibition of PfHsp90-expressing yeast, primary screen, antimalarial PfHsp90 inhibitor project, S. cerevisiae, BacTiter-Glo luminescence, single point, set 2. BacTiter-Glo ATP, 48 h; yeast lacking PDR1 and PDR3 efflux regulators. inhibition, % at 9.4 µM. 310,000 tested, 0.32% active;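 active = every replicate shows inhibition above about 80%, whatever the replicate mean, limit read from the data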;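 note: 0% = DMSO neutral controls and 100% = 20 µM radicicol positive controls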
tim23-1 inh = growth inhibitors of tim23-1 mutant yeast, primary screen, luminescence, uHTS; S. cerevisiae tim23-1 growth, BacTiter-Glo luminescence, 24 h; inhibition, % at 20 µM; 330,000 tested, 1.3% active;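 active = growth inhibition of the mutant yeast at or above 50%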;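 note: temperature-sensitive mutant grown at 25 °C; plate controls were DMSO-treated mutant yeast for no effect and medium wells lacking yeast for full effect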
TIM10 inh = growth inhibitors of isogenic TIM10 control yeast, primary screen, counter-screen for tim10-1 yeast inhibitor project, luminescence, uHTS. S. cerevisiae TIM10 strain growth, BacTiter-Glo luminescence, 24 h. inhibition, % at 10 µM. 330,000 tested, 1.4% active;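 active = inhibition of 40% or more at the single tested concentration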;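 note: wild-type TIM10 isogenic control strain grown at permissive 25 °C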
tim10-1 confirm = growth inhibitors of tim10-1 mutant yeast, confirmation, single concentration, luminescence, S. cerevisiae; shares compounds with tim10-1 inh; S. cerevisiae tim10-1 ts strain growth, BacTiter-Glo, 24 h; inhibition, % at 20 µM; 7,400 tested, 56% active;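 active = inhibition of yeast growth at or above a set limit in either of two repeat tests at 20 µM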;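 note: tim10-1 mutant grown at permissive 25 °C to find synthetic lethal compounds; 0% = DMSO yeast wells and 100% = medium wells without yeast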
* marks the source's active call; other numbers are inactive results.

How did Cc1ccc(NC2CCCCC2NS(=O)(=O)c2ccccc2)c(C)c1 (stereo not given) do in these assays?
ATG4B inh: 11; SKKanGAS inh: 0; tim10-1 inh: 44*; PfHsp90 set2: 2; tim23-1 inh: 44; TIM10 inh: 20; tim10-1 confirm: 21

Results for COc1ccccc1C1CCN(C(=O)c2ccc(C(C)(C)C)cc2)CC1 ?
ATG4B inh: 1; SKKanGAS inh: 43; tim10-1 inh: 41*; PfHsp90 set2: 20; tim23-1 inh: 42; TIM10 inh: 27; tim10-1 confirm: 33*

What do the screens show for `C=CCC[C@H](Cc1ccc(F)cc1)C(=O)OC[C@@H](Cc1c[nH]c2ccccc12)NC(=O)[C@H](CC=C)CC(=O)NCCO`?
ATG4B inh: -24; tim10-1 inh: 20; tim23-1 inh: 12; TIM10 inh: 4

What do the screens show for `COc1cc(/C=N/O)cc(Br)c1OC`?
ATG4B inh: -13; SKKanGAS inh: 0; tim10-1 inh: 8; PfHsp90 set2: 7; tim23-1 inh: 8; TIM10 inh: -24

How did Cc1cc(C(=O)Nc2ccccc2C(=O)O)oc1C do in these assays?
ATG4B inh: 5; SKKanGAS inh: -5; tim10-1 inh: 0; PfHsp90 set2: -19; tim23-1 inh: 15; TIM10 inh: 9

What do the screens show for `Cc1ccccc1S(=O)(=O)c1c(C)cc(C)n(CC(C)C)c1=O`?
ATG4B inh: -4; SKKanGAS inh: 11; tim10-1 inh: 48*; PfHsp90 set2: -21; tim23-1 inh: 20; TIM10 inh: 30; tim10-1 confirm: 25

Results for O=C(NCc1cccc(OC(F)(F)F)c1)c1cccc2c1C(=O)c1ccc(-c3ccc(F)cc3OCc3ccccc3)cc1S2(=O)=O ?
ATG4B inh: 1; tim10-1 inh: 17; tim23-1 inh: 8; TIM10 inh: 1

Results for CCn1ccnc1CN1CCc2c([nH]c3ccccc23)C1C(C)(C)C (stereo not given) ?
ATG4B inh: 3; SKKanGAS inh: 40; tim10-1 inh: 47*; PfHsp90 set2: -17; tim23-1 inh: 34; TIM10 inh: 35; tim10-1 confirm: 29

What do the screens show for `CCC(C)c1ccc(NC(=S)Nc2ccc(OC)c(OC)c2)cc1` (stereo not given)?
ATG4B inh: -1; SKKanGAS inh: -5; tim10-1 inh: 44*; PfHsp90 set2: 5; tim23-1 inh: 39; TIM10 inh: 29; tim10-1 confirm: 32*

What do the screens show for `Cc1ccc(C)c(N2CCN(S(=O)(=O)c3ccc4c(c3)NC(=O)CS4)CC2)c1`?
ATG4B inh: -6; SKKanGAS inh: 25; tim10-1 inh: 46*; PfHsp90 set2: 21; tim23-1 inh: 39; TIM10 inh: 12; tim10-1 confirm: 10

How did COc1cc(C(=O)O/N=C(\N)c2ccc([N+](=O)[O-])cc2)cc(OC)c1OC do in these assays?
ATG4B inh: -1; SKKanGAS inh: -3; tim10-1 inh: 59*; PfHsp90 set2: -6; tim23-1 inh: 25; TIM10 inh: 36; tim10-1 confirm: 47*

How did Cc1ccc(C(=O)N2CCCC2)cc1S(=O)(=O)N1CCOCC1 do in these assays?
ATG4B inh: -3; SKKanGAS inh: -8; tim10-1 inh: -1; PfHsp90 set2: -5; tim23-1 inh: 6; TIM10 inh: -1

What do the screens show for `COc1ccccc1CN(C)C(=O)c1cc(-c2cccs2)nc2ccccc12`?
ATG4B inh: -6; SKKanGAS inh: 12; tim10-1 inh: 30; PfHsp90 set2: 11; tim23-1 inh: 25; TIM10 inh: 6

What do the screens show for `Cc1ccc2nc(C)c(C(=O)N/N=C/c3cccc([N+](=O)[O-])c3)cc2c1`?
ATG4B inh: -3; SKKanGAS inh: 0; tim10-1 inh: 47*; PfHsp90 set2: 0; tim23-1 inh: 30; TIM10 inh: 40; tim10-1 confirm: 45*

How did O=C(Nc1ncnc2sc3c(c12)CCCCC3)c1ccc(F)cc1 do in these assays?
ATG4B inh: -5; SKKanGAS inh: 17; tim10-1 inh: 45*; tim23-1 inh: 23; TIM10 inh: 26; tim10-1 confirm: 32*

Results for COc1ccc(NC(=O)CSc2nccn2C)cc1S(N)(=O)=O ?
ATG4B inh: -9; SKKanGAS inh: 7; tim10-1 inh: 5; tim23-1 inh: -1; TIM10 inh: -12

How did CCCOC(=O)NC1CCS(=O)(=O)C1 (stereo not given) do in these assays?
ATG4B inh: -9; SKKanGAS inh: 1; tim10-1 inh: 11; tim23-1 inh: 20; TIM10 inh: -9

How did O=C1CC(N2CCN(c3cccc(C(F)(F)F)c3)CC2)C(=O)N1c1ccccc1 (stereo not given) do in these assays?
ATG4B inh: -1; SKKanGAS inh: 11; tim10-1 inh: 41*; tim23-1 inh: 13; TIM10 inh: 3; tim10-1 confirm: 25

How did CC1(C)CC(=O)/C(=C(\O)c2ccccc2)C(=NCCc2ccccc2)C1 do in these assays?
ATG4B inh: -12; SKKanGAS inh: -5; tim10-1 inh: 45*; PfHsp90 set2: 17; tim23-1 inh: 35; TIM10 inh: 13; tim10-1 confirm: 28

What do the screens show for `CCCCNC(=O)CN1CCC2(O)CCCCC2C1c1ccccc1OC` (stereo not given)?
ATG4B inh: -12; SKKanGAS inh: 2; tim10-1 inh: 13; PfHsp90 set2: 11; tim23-1 inh: 8; TIM10 inh: 13

Results for CCOc1ccc(-c2n[nH]c(C)c2Oc2ccc(OC)cc2)c(O)c1 ?
ATG4B inh: -3; SKKanGAS inh: 12; tim10-1 inh: 44*; PfHsp90 set2: -7; tim23-1 inh: 41; TIM10 inh: 34; tim10-1 confirm: 47*

Results for COc1ccc2nc(Nc3ccc4c(c3)OCO4)sc2c1 ?
ATG4B inh: -8; SKKanGAS inh: -9; tim10-1 inh: 22; PfHsp90 set2: -15; tim23-1 inh: 8; TIM10 inh: 1

What do the screens show for `O=C(Nc1ccc(Cl)cc1)c1ccc2ncsc2c1`?
ATG4B inh: 4; SKKanGAS inh: -2; tim10-1 inh: 3; PfHsp90 set2: -26; tim23-1 inh: -3; TIM10 inh: 9

How did CCCOc1ccc(N2C(=O)CC(N3CCC(O)(c4cccc(C(F)(F)F)c4)CC3)C2=O)cc1 (stereo not given) do in these assays?
ATG4B inh: -7; SKKanGAS inh: -1; tim10-1 inh: 56*; PfHsp90 set2: 3; tim23-1 inh: 48; TIM10 inh: 26; tim10-1 confirm: 47*
